# Target: AgAbp1
# Assay: SPOT peptide array binding signal intensity (averaged, normalized) (arbitrary units (background-subtracted, floor 0; scale differs between SH3 domains)); higher = stronger binding of the SH3 domain to the peptide
# Method in brief: (§1)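 The binding signal is the normalized, background-subtracted spot intensity averaged over replicates; its arbitrary units differ between domains. It was obtained by incubating 10 μg/ml GST-fused SH3 domains from four yeast species overnight at 4°C in TBS-based blocking buffer on cellulose membranes with synthetic 15-mer peptides, cysteines replaced by serines, then detecting with anti-GST antibody, HRP anti-mouse secondary and luminol.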
row,Binder,SPOT peptide array binding signal intensity
1,DHPKGPPPPPPPDEK,9

# Target: AgBbc1
# Assay: as above
# Method in brief: as §1
row,Binder,SPOT peptide array binding signal intensity
1,DHPKGPPPPPPPDEK,3.75

# Target: AgBem1-D1
# Assay: as above
# Method in brief: as §1
row,Binder,SPOT peptide array binding signal intensity
1,DHPKGPPPPPPPDEK,≤ 0

# Target: AgBzz1-D1
# Assay: as above
# Method in brief: as §1
row,Binder,SPOT peptide array binding signal intensity
1,DHPKGPPPPPPPDEK,1100

# Target: AgBzz1-D2
# Assay: as above
# Method in brief: as §1
row,Binder,SPOT peptide array binding signal intensity
1,DHPKGPPPPPPPDEK,111

# Target: AgCyk3
# Assay: as above
# Method in brief: as §1
row,Binder,SPOT peptide array binding signal intensity
1,DHPKGPPPPPPPDEK,≤ 0

# Target: AgFus1
# Assay: as above
# Method in brief: as §1
row,Binder,SPOT peptide array binding signal intensity
1,DHPKGPPPPPPPDEK,6.5

# Target: AgHof1
# Assay: as above
# Method in brief: as §1
row,Binder,SPOT peptide array binding signal intensity
1,DHPKGPPPPPPPDEK,≤ 0

# Target: AgHse1
# Assay: as above
# Method in brief: as §1
row,Binder,SPOT peptide array binding signal intensity
1,DHPKGPPPPPPPDEK,33

# Target: AgLsb1
# Assay: as above
# Method in brief: as §1
row,Binder,SPOT peptide array binding signal intensity
1,DHPKGPPPPPPPDEK,1.5

# Target: AgLsb4
# Assay: as above
# Method in brief: as §1
row,Binder,SPOT peptide array binding signal intensity
1,DHPKGPPPPPPPDEK,≤ 0

# Target: AgMyo5
# Assay: as above
# Method in brief: as §1
row,Binder,SPOT peptide array binding signal intensity
1,DHPKGPPPPPPPDEK,1710

# Target: AgNbp2
# Assay: as above
# Method in brief: as §1
row,Binder,SPOT peptide array binding signal intensity
1,DHPKGPPPPPPPDEK,7

# Target: AgRvs167
# Assay: as above
# Method in brief: as §1
row,Binder,SPOT peptide array binding signal intensity
1,DHPKGPPPPPPPDEK,1.17

# Target: AgSho1
# Assay: as above
# Method in brief: as §1
row,Binder,SPOT peptide array binding signal intensity
1,DHPKGPPPPPPPDEK,≤ 0

# Target: AgSla1-D1-D2
# Assay: as above
# Method in brief: as §1
row,Binder,SPOT peptide array binding signal intensity
1,DHPKGPPPPPPPDEK,14

# Target: AgSla1-D3
# Assay: as above
# Method in brief: as §1
row,Binder,SPOT peptide array binding signal intensity
1,DHPKGPPPPPPPDEK,297

# Target: CaAbp1-D1
# Assay: as above
# Method in brief: as §1
row,Binder,SPOT peptide array binding signal intensity
1,DHPKGPPPPPPPDEK,1.5

# Target: CaAbp1-D2
# Assay: as above
# Method in brief: as §1
row,Binder,SPOT peptide array binding signal intensity
1,DHPKGPPPPPPPDEK,1

# Target: CaBbc1
# Assay: as above
# Method in brief: as §1
row,Binder,SPOT peptide array binding signal intensity
1,DHPKGPPPPPPPDEK,≤ 0

# Target: CaBem1-D1
# Assay: as above
# Method in brief: as §1
row,Binder,SPOT peptide array binding signal intensity
1,DHPKGPPPPPPPDEK,≤ 0

# Target: CaBzz1-D1
# Assay: as above
# Method in brief: as §1
row,Binder,SPOT peptide array binding signal intensity
1,DHPKGPPPPPPPDEK,2890

# Target: CaBzz1-D2
# Assay: as above
# Method in brief: as §1
row,Binder,SPOT peptide array binding signal intensity
1,DHPKGPPPPPPPDEK,2700

# Target: CaCyk3
# Assay: as above
# Method in brief: as §1
row,Binder,SPOT peptide array binding signal intensity
1,DHPKGPPPPPPPDEK,≤ 0

# Target: CaFus1
# Assay: as above
# Method in brief: as §1
row,Binder,SPOT peptide array binding signal intensity
1,DHPKGPPPPPPPDEK,≤ 0

# Target: CaHof1
# Assay: as above
# Method in brief: as §1
row,Binder,SPOT peptide array binding signal intensity
1,DHPKGPPPPPPPDEK,2.5

# Target: CaHse1
# Assay: as above
# Method in brief: as §1
row,Binder,SPOT peptide array binding signal intensity
1,DHPKGPPPPPPPDEK,6

# Target: CaLsb1
# Assay: as above
# Method in brief: as §1
row,Binder,SPOT peptide array binding signal intensity
1,DHPKGPPPPPPPDEK,≤ 0

# Target: CaLsb4
# Assay: as above
# Method in brief: as §1
row,Binder,SPOT peptide array binding signal intensity
1,DHPKGPPPPPPPDEK,20.5

# Target: CaMyo5
# Assay: as above
# Method in brief: as §1
row,Binder,SPOT peptide array binding signal intensity
1,DHPKGPPPPPPPDEK,38.8

# Target: CaNbp2
# Assay: as above
# Method in brief: as §1
row,Binder,SPOT peptide array binding signal intensity
1,DHPKGPPPPPPPDEK,≤ 0

# Target: CaRvs167
# Assay: as above
# Method in brief: as §1
row,Binder,SPOT peptide array binding signal intensity
1,DHPKGPPPPPPPDEK,0.667

# Target: CaRvs167-3
# Assay: as above
# Method in brief: as §1
row,Binder,SPOT peptide array binding signal intensity
1,DHPKGPPPPPPPDEK,≤ 0

# Target: CaSho1
# Assay: as above
# Method in brief: as §1
row,Binder,SPOT peptide array binding signal intensity
1,DHPKGPPPPPPPDEK,7.5

# Target: CaSla1-D1-D2
# Assay: as above
# Method in brief: as §1
row,Binder,SPOT peptide array binding signal intensity
1,DHPKGPPPPPPPDEK,12

# Target: CaSla1-D3
# Assay: as above
# Method in brief: as §1
row,Binder,SPOT peptide array binding signal intensity
1,DHPKGPPPPPPPDEK,2.75

# Target: ScAbp1
# Assay: as above
# Method in brief: as §1
row,Binder,SPOT peptide array binding signal intensity
1,DHPKGPPPPPPPDEK,4

# Target: ScBbc1
# Assay: as above
# Method in brief: as §1
row,Binder,SPOT peptide array binding signal intensity
1,DHPKGPPPPPPPDEK,3.5

# Target: ScBem1-D1
# Assay: as above
# Method in brief: as §1
row,Binder,SPOT peptide array binding signal intensity
1,DHPKGPPPPPPPDEK,4

# Target: ScBzz1-D1
# Assay: as above
# Method in brief: as §1
row,Binder,SPOT peptide array binding signal intensity
1,DHPKGPPPPPPPDEK,3400

# Target: ScBzz1-D2
# Assay: as above
# Method in brief: as §1
row,Binder,SPOT peptide array binding signal intensity
1,DHPKGPPPPPPPDEK,45

# Target: ScCyk3
# Assay: as above
# Method in brief: as §1
row,Binder,SPOT peptide array binding signal intensity
1,DHPKGPPPPPPPDEK,1

# Target: ScFus1
# Assay: as above
# Method in brief: as §1
row,Binder,SPOT peptide array binding signal intensity
1,DHPKGPPPPPPPDEK,8.5

# Target: ScHof1
# Assay: as above
# Method in brief: as §1
row,Binder,SPOT peptide array binding signal intensity
1,DHPKGPPPPPPPDEK,1

# Target: ScHse1
# Assay: as above
# Method in brief: as §1
row,Binder,SPOT peptide array binding signal intensity
1,DHPKGPPPPPPPDEK,2

# Target: ScLsb1
# Assay: as above
# Method in brief: as §1
row,Binder,SPOT peptide array binding signal intensity
1,DHPKGPPPPPPPDEK,1

# Target: ScLsb2
# Assay: as above
# Method in brief: as §1
row,Binder,SPOT peptide array binding signal intensity
1,DHPKGPPPPPPPDEK,≤ 0

# Target: ScLsb3
# Assay: as above
# Method in brief: as §1
row,Binder,SPOT peptide array binding signal intensity
1,DHPKGPPPPPPPDEK,≤ 0

# Target: ScLsb4
# Assay: as above
# Method in brief: as §1
row,Binder,SPOT peptide array binding signal intensity
1,DHPKGPPPPPPPDEK,0.5

# Target: ScMyo3
# Assay: as above
# Method in brief: as §1
row,Binder,SPOT peptide array binding signal intensity
1,DHPKGPPPPPPPDEK,1750

# Target: ScMyo5
# Assay: as above
# Method in brief: as §1
row,Binder,SPOT peptide array binding signal intensity
1,DHPKGPPPPPPPDEK,1380

# Target: ScNbp2
# Assay: as above
# Method in brief: as §1
row,Binder,SPOT peptide array binding signal intensity
1,DHPKGPPPPPPPDEK,18.5

# Target: ScPex13
# Assay: as above
# Method in brief: as §1
row,Binder,SPOT peptide array binding signal intensity
1,DHPKGPPPPPPPDEK,≤ 0

# Target: ScRvs167
# Assay: as above
# Method in brief: as §1
row,Binder,SPOT peptide array binding signal intensity
1,DHPKGPPPPPPPDEK,0.5

# Target: ScSho1
# Assay: as above
# Method in brief: as §1
row,Binder,SPOT peptide array binding signal intensity
1,DHPKGPPPPPPPDEK,≤ 0

# Target: ScSla1-D1-D2
# Assay: as above
# Method in brief: as §1
row,Binder,SPOT peptide array binding signal intensity
1,DHPKGPPPPPPPDEK,≤ 0

# Target: ScSla1-D3
# Assay: as above
# Method in brief: as §1
row,Binder,SPOT peptide array binding signal intensity
1,DHPKGPPPPPPPDEK,2.5

# Target: SpAbp1-D1
# Assay: as above
# Method in brief: as §1
row,Binder,SPOT peptide array binding signal intensity
1,DHPKGPPPPPPPDEK,8

# Target: SpBbc1
# Assay: as above
# Method in brief: as §1
row,Binder,SPOT peptide array binding signal intensity
1,DHPKGPPPPPPPDEK,≤ 0

# Target: SpBzz1-D1
# Assay: as above
# Method in brief: as §1
row,Binder,SPOT peptide array binding signal intensity
1,DHPKGPPPPPPPDEK,155

# Target: SpBzz1-D2
# Assay: as above
# Method in brief: as §1
row,Binder,SPOT peptide array binding signal intensity
1,DHPKGPPPPPPPDEK,1.75

# Target: SpCyk3
# Assay: as above
# Method in brief: as §1
row,Binder,SPOT peptide array binding signal intensity
1,DHPKGPPPPPPPDEK,≤ 0

# Target: SpHof1
# Assay: as above
# Method in brief: as §1
row,Binder,SPOT peptide array binding signal intensity
1,DHPKGPPPPPPPDEK,1

# Target: SpHof1-2
# Assay: as above
# Method in brief: as §1
row,Binder,SPOT peptide array binding signal intensity
1,DHPKGPPPPPPPDEK,6.5

# Target: SpHof1-3
# Assay: as above
# Method in brief: as §1
row,Binder,SPOT peptide array binding signal intensity
1,DHPKGPPPPPPPDEK,4

# Target: SpHse1
# Assay: as above
# Method in brief: as §1
row,Binder,SPOT peptide array binding signal intensity
1,DHPKGPPPPPPPDEK,87.2

# Target: SpLsb1
# Assay: as above
# Method in brief: as §1
row,Binder,SPOT peptide array binding signal intensity
1,DHPKGPPPPPPPDEK,≤ 0

# Target: SpLsb4
# Assay: as above
# Method in brief: as §1
row,Binder,SPOT peptide array binding signal intensity
1,DHPKGPPPPPPPDEK,≤ 0

# Target: SpMyo1
# Assay: as above
# Method in brief: as §1
row,Binder,SPOT peptide array binding signal intensity
1,DHPKGPPPPPPPDEK,1880

# Target: SpNbp2
# Assay: as above
# Method in brief: as §1
row,Binder,SPOT peptide array binding signal intensity
1,DHPKGPPPPPPPDEK,18.5

# Target: SpPex13
# Assay: as above
# Method in brief: as §1
row,Binder,SPOT peptide array binding signal intensity
1,DHPKGPPPPPPPDEK,10

# Target: SpRvs167
# Assay: as above
# Method in brief: as §1
row,Binder,SPOT peptide array binding signal intensity
1,DHPKGPPPPPPPDEK,≤ 0

# Target: SpSla1-D1-D2
# Assay: as above
# Method in brief: as §1
row,Binder,SPOT peptide array binding signal intensity
1,DHPKGPPPPPPPDEK,10

# Target: SpSla1-D3
# Assay: as above
# Method in brief: as §1
row,Binder,SPOT peptide array binding signal intensity
1,DHPKGPPPPPPPDEK,13
